# Screens (PubChem)
# SUMO Mot1 rescue – inhibitors of SUMOylation pathway: yeast Mot1-301 growth rescue. S. cerevisiae Mot1-301 growth rescue, ATP luminescence, 38.5C; percent above DMSO median, 100 means doubled. 1% of 320,000 active. AID 2716. growth rescue, % at 18.8 µM;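 active means every valid replicate shows activation above 250% relative to neutral control wells; inactive means the rest, any valid replicate at or below 250%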;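 further: OY570 slx delta 5 strain wells were the positive control but not used for scaling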
# FAS-TE inh – FAS thioesterase (human) inhibition | recombinant FAS-TE, OMFH fluorogenic substrate, fluorescence endpoint | inhibition, % at 15 µM | 0.67% of 360,000 active;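 active means compounds whose normalised, plate-corrected inhibition of enzyme fluorescence in the single-dose primary screen is 50% or more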;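 further: 0% = DMSO with enzyme and 100% = substrate without enzyme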
# Target sequence (P49327 whole entry, looked up): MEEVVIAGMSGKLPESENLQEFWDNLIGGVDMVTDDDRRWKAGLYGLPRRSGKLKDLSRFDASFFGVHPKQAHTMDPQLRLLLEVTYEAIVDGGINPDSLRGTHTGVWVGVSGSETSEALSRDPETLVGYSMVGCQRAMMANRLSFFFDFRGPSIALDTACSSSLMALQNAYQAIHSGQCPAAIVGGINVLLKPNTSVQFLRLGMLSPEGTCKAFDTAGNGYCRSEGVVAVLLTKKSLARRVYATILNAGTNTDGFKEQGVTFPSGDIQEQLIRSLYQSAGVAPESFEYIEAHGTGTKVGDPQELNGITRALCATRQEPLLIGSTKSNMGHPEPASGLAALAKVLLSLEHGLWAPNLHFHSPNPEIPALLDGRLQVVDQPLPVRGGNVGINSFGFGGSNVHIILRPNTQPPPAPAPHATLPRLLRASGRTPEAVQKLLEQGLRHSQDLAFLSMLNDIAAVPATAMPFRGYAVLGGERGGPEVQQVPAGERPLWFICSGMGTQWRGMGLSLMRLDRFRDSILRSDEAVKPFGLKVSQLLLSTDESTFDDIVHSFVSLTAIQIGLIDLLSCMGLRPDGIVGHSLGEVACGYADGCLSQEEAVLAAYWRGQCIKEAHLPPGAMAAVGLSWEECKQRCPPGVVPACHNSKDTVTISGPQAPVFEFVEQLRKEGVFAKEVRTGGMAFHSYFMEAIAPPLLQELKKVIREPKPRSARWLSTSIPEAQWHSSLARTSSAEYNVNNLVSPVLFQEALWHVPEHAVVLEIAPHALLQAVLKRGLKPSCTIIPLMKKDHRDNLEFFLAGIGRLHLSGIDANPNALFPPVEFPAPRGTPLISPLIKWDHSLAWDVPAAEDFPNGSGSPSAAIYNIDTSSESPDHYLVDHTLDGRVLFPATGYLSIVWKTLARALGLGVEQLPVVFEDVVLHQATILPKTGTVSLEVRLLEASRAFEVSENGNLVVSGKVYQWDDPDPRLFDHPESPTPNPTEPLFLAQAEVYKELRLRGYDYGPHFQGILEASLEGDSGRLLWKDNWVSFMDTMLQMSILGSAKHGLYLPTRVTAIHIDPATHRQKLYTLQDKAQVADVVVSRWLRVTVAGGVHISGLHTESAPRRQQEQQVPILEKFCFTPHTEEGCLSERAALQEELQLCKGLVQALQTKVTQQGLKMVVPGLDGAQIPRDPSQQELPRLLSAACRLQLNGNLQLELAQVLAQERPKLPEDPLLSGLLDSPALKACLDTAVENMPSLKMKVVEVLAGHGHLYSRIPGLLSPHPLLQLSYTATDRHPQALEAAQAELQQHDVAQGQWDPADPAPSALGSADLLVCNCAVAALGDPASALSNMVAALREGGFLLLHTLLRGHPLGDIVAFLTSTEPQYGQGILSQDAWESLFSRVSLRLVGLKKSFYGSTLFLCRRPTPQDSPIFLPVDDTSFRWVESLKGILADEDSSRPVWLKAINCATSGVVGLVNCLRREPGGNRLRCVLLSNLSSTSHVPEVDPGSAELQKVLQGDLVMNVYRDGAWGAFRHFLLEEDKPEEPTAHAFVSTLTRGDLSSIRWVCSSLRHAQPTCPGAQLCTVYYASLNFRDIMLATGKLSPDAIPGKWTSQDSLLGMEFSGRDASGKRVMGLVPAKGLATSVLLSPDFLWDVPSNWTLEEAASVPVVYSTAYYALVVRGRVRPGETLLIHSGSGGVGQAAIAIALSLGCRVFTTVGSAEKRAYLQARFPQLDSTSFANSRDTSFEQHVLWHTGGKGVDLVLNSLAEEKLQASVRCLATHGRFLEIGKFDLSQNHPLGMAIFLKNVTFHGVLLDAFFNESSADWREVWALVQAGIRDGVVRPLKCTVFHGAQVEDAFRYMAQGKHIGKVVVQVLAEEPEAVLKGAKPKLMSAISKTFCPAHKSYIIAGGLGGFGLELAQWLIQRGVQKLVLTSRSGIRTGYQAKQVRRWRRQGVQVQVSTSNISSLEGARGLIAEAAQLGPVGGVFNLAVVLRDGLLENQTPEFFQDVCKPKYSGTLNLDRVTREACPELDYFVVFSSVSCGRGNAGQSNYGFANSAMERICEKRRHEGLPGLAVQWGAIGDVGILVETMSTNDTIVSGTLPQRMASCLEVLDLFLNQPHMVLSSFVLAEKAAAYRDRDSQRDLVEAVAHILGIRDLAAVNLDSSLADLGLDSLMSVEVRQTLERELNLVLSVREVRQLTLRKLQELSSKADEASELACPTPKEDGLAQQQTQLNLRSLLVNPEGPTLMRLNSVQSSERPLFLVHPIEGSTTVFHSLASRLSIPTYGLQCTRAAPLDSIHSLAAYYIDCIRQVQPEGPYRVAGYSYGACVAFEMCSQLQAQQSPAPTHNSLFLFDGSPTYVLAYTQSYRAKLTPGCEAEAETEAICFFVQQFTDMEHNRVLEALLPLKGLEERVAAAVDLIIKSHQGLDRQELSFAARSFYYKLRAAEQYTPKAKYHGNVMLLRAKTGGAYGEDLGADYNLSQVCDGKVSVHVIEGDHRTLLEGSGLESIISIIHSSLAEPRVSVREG
# H9c2 protect – myocardial damage modulation in H9c2 cells | H9c2 cardiomyocytes, H2O2 injury protection, ATPLite, 2 h | protection from H2O2 cell death, % at 20 µM | 0.63% of 360,000 active | AID 588492;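 active means compounds giving at least 50% protection of heart cells from peroxide-induced death in the single-dose screen, raw or plate-pattern-corrected value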;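 further: 0% = DMSO wells with peroxide and 100% = DMSO wells without peroxide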
# CR mimetic SO – caloric restriction mimetics inhibiting age-related superoxide in yeast; S. cerevisiae aged cells, superoxide DHE fluorescence; stronger effect = lower value; superoxide response (% of plate mean), % at 10 µM; 0.18% of 330,000 active; AID 2690;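 active means superoxide response under a set limit, about three screen SD below normal, cut at about 65% in these data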;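 further: yeast aged for seven days with compound at 30 °C before DHE staining; 100% = average MFI of all compound-treated wells on the plate with controls excluded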
# MPTP block – permeability transition pore inhibition; isolated mouse mitochondria, Ca2+ swelling absorbance, 30 min; inhibition, % at 10 µM; 1.4% of 360,000 active;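 active means inhibition of 50% or more, scaled per plate between neutral and stimulator controls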;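 further: 0% = DMSO wells given calcium and 100% = 1 mM EGTA wells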
# aDG glyco act – alpha-DG glycosylation activation; activation, % at 10 µM; Pro5-aDG cells, alpha-DG glycosylation AlphaScreen (IIH6); 0% Pro5, 100% B10-LARGE cell signal; 0.22% of 360,000 active;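 active means activation of at least 8% versus controls, or a plate z-score of at least 8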;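 further: Pro5 are CHO cells carrying HIG-tagged alpha-DG that lacks glycosylation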
# FAS-TE inh conf – FAS thioesterase (human) inhibition, confirmation; shares compounds with FAS-TE inh; recombinant FAS-TE, OMFH fluorogenic substrate, fluorescence; inhibition, % at 15 µM; 45% of 2,300 active;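 active means compounds inhibiting the enzyme by at least 50% at 15 µM in any one of the replicates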;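 further: 0% = enzyme with DMSO only and 100% = wells lacking enzyme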
# * = called active by the depositor; . = no result shown. Compounds with a hit are over-represented: about 3.8% of the library has one in this group of screens.
SMILES,SUMO Mot1 rescue,FAS-TE inh,H9c2 protect,CR mimetic SO,MPTP block,aDG glyco act,FAS-TE inh conf
O=C(CCC1CCCC1)Nc1cc(Cl)ccc1N1CCOCC1,1,24,-1,96,-1,0,.
Cc1ccc(S(=O)(=O)/C(C#N)=C/c2c(N3CCOCC3)nc3c(C)cccn3c2=O)cc1,-16,56*,7,105,6,0,6
C=CCC[C@@H](CCCCC)OC(=O)/C=C/[C@H](O)[C@@H](O)C[C@@H](O)CC=C,.,-5,.,.,2,0,.
O=C1C2N=NN(CC(=O)N3N=C(c4ccccc4)CC3c3ccc([N+](=O)[O-])cc3)C2C(=O)N1c1ccccc1 (stereo not given),-4,.,.,103,.,.,.
O=C(COC(=O)c1cc([N+](=O)[O-])ccc1N1CCOCC1)c1ccccc1,15,63*,12,110,-2,0,71*
Cc1nnc(Sc2cc(NCCCO)c([N+](=O)[O-])c3nonc23)s1,.,63*,-22,.,6,0,69*
O=C(O)COc1ccccc1C(Nc1ccccn1)c1cc(Cl)c2cccnc2c1O (stereo not given),43,54*,16,97,4,0,51*
O=[N+]([O-])c1ccccc1S(=O)(=O)Nc1cccc(-c2ccc(N3CCCC3)nn2)c1,3,30,-6,103,-3,0,.
CN(Cc1ccccc1)C(=O)COC(=O)c1cc([N+](=O)[O-])ccc1N1CCOCC1,-7,92*,8,108,1,0,91*
CN(Cc1cccs1)C(=O)Cn1cnc2cc([N+](=O)[O-])ccc2c1=O,44,53*,1,109,1,0,55*
COc1ccccc1NC1CCCCC1NS(=O)(=O)c1ccccc1 (stereo not given),0,4,-1,137,2,0,.
CCN(CC)c1ncnc2c1ncn2[C@H]1CN(Cc2ccc(-c3ccccc3)cc2)C[C@@H](CO)O1,.,7,2,.,-1,1,.
CC(C)(C)C(=O)Nc1sc2c(c1C#N)CCCCC2,-3,10,-21,89,2,0,.
Cc1cc(NC(=O)c2cccnc2Cl)ccc1NC(=O)c1cc2ccccc2o1,21,-3,6,110,-1,0,.
CCOC1=C2[C@@H](CN(S(=O)(=O)c3ccc(C)cc3)[C@H]2c2cccc3ccccc23)[C@H]2C(=O)N(c3ccccc3)C(=O)[C@H]2C1,.,77*,1,.,0,0,14
Cc1ccc(F)cc1C(=O)N1CCCCC1c1cc(C(=O)Nc2cccc(C#N)c2)no1 (stereo not given),.,14,5,.,1,0,.
CCCCNC(=O)CCC(=O)Nc1ccc2nc(N3CCC(C)CC3)cc(C)c2c1,-12,60*,-8,96,3,0,45
COc1ccc(S(=O)(=O)N2CCOCC2)cc1NC(=O)c1ccc(S(=O)(=O)N(C)c2ccccc2OC)cc1,.,61*,2,.,0,0,5
Cc1cccc(NC(=O)CSCC(=O)NNC(=O)c2ccoc2C)c1,-8,-4,-2,81,-1,0,.
O=S(=O)(Nc1ccc(C(O)(C(F)(F)F)C(F)(F)F)cc1)c1cccc2ccccc12,.,30,-21,.,0,0,.
O=C(c1ccco1)N1CCN(c2nc(C3CC3)nc3c2nnn3Cc2ccccc2Cl)CC1,-10,13,-10,105,0,0,.
O=S(=O)(c1ccc(-c2csc(-c3cccnc3)n2)cc1)N1CCCC1,.,81*,2,105,2,0,86*
O=C(COc1ccc([N+](=O)[O-])cc1)Nc1ccc2c(c1)OCO2,3,59*,3,87,0,0,41
COc1cccc(NC(=O)N2CCN(C(=O)C(Cc3ccc(OC)c(OC)c3)NC(C)=O)CC2)c1 (stereo not given),-5,-7,2,96,-1,0,.
O=C(O)c1ccc(Cl)c(NC(=S)NC(=O)c2cccc(COc3ccccc3)c2)c1,-20,61*,-3,90,0,0,72*
SMILES,SUMO Mot1 rescue,FAS-TE inh,H9c2 protect,CR mimetic SO,MPTP block,aDG glyco act,FAS-TE inh conf
CN(CC(=O)Nc1ccccc1Cl)C(=O)COC(=O)c1cc([N+](=O)[O-])ccc1N1CCOCC1,6,42,0,89,0,0,.
COc1ccc(C(=O)Nc2cc([N+](=O)[O-])ccc2N2CCCC2)cc1,-5,58*,8,99,0,0,52*
O=C(Oc1cccc(/C=N/Nc2nc(Nc3ccccc3)nc(N3CCOCC3)n2)c1)c1ccco1,71,62*,39,91,-1,0,36
COc1ccc(C(=O)O)cc1NC(=S)NC(=O)c1ccc(-c2ccc(Cl)cc2)o1,.,58*,-1,.,0,0,66*
Cc1ccc(S(=O)(=O)c2nc(NCCN(C)C)sc2Cl)cc1,-10,-2,2,102,-4,0,.
O=C(OCC(=O)N1CCc2ccccc2C1)c1ccc(Cl)c([N+](=O)[O-])c1,0,72*,2,80,0,0,71*
COc1ccc(-c2cc(C(F)(F)F)nc(N3CCOCC3)n2)cc1,0,23,-6,91,4,0,.
Cc1ccc(N2C(=N)/C(=C3/Nc4ccccc4S3)C(c3ccccc3)C2=O)cc1 (stereo not given),10,63*,-12,89,-2,0,12
Cc1ccc(C(=O)O/N=C(\N)Cc2cccs2)cc1[N+](=O)[O-],199,62*,-8,98,-1,0,76*
CCOC(=O)C1CCN(c2ccc([N+](=O)[O-])cc2S(=O)(=O)N2CCOCC2)CC1,-13,9,0,97,-1,0,.
CC[n+]1c(/C=C(/C)SC)sc2ccccc21,76,-11,-11,102,1,0,.
COc1ccc([N+](=O)[O-])cc1NC(=O)Nc1ccc(OC)c(OC)c1,-7,27,16,105,0,1,.
CC(C)(C)SCCNC(=O)/C=C/c1cccc([N+](=O)[O-])c1,-12,72*,-5,102,0,0,62*
CCOC(=O)c1cnc(-n2nc(C)cc2C)nc1NC1CCCC1,276,16,-7,117,8,2,.
